Measured values taken from PubChem BioAssay (NCATS).
Records with an inconclusive call do not appear. Calls of active or inactive are those of the source. Calls follow the shape of the dose curve; as a rule, active = well fitted curve in the direction sought with a large enough effect; inconclusive = small, poorly fitted or top-dose-only effect, or another doubt; inactive = no such curve, though single readings can be large; an effect the other way counts as inactive or inconclusive.

system: Zika virus NS2B-NS3 protease; experiment: Primary screen GU AMC qHTS for Zika virus inhibitors (AID 1347154); conditions: Zika NS2B-NS3 unlinked protease, AMC fluorogenic substrate; series mostly up to 54.1 µM; activity change, negative = inhibition: at the top concentration; also: nearly all actives have a fitted effect of over 70% in size;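 as to activity change, negative = inhibition: 0% = no-inhibitor control and -100% = no-enzyme control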
Outline: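 Fluorogenic AMC-substrate cleavage by noncovalent NS2B-NS3 protease complex (25 nM, pH 8.0 Tris buffer with Tween 20) followed for 15 minutes at room temperature (~20% conversion). Percent inhibition from ex340/em450 signal change, fitted by 4-parameter Hill equation.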
Potency is read from the fitted curve at half-maximal effect.

SMILES | Potency | activity change, negative = inhibition
N[C@H](CSC(c1ccccc1)(c1ccccc1)c1ccccc1)C(=O)O | inactive | –
OC[C@@H](O)[C@H](O)[C@H](O)[C@@H](O)CO | inactive | –
O=C(O)c1cc(-c2ccccc2)nc2ccccc12 | inactive | –
COc1ccc(-n2c(C)c([N+](=O)[O-])c3ccc(O)cc32)cc1 | – | 2.69% (inactive)
CN(C)CCC=C1c2ccccc2COc2ccc(CC(=O)O)cc21 | – | 0.0627% (inactive)
c1ccc2c(Cc3c[nH]c4ccccc34)c[nH]c2c1 | – | -6.38% (inactive)
C[C@H](NC(=O)c1sccc1OCc1ccc(Cl)cc1)c1ccccc1 | – | -20.6% (inactive)
CCOC(=O)O[C@]1(C(=O)OCCl)CC[C@@H]2[C@H]3CCC4=CC(=O)C=C[C@]4(C)[C@@H]3[C@@H](O)C[C@@]21C | – | 3.26% (inactive)
COCCCCC(=NOCCN)c1ccc(C(F)(F)F)cc1 | inactive | –
COc1ccc(-c2cc(=O)c3c(O)cc(O)cc3o2)cc1O | – | -5.97% (inactive)
N#CC1(c2ccc(NC(=O)c3cccnc3NCc3ccncc3)cc2)CCCC1 | – | -4.91% (inactive)
Cc1c[nH]c(C=C2C(=O)Nc3ccccc32)c1CCC(=O)O | – | -16.6% (inactive)
CC=CCC=CCCC(=O)[C@H]1O[C@@H]1C(N)=O | – | 4.44% (inactive)
Cc1c(O)cccc1C(=O)N[C@@H](CSc1ccccc1)[C@H](O)CN1C[C@H]2CCCC[C@@H]2C[C@@H]1C(=O)NC(C)(C)C | – | -5.65% (inactive)
CC(C)[C@H](CO)Nc1nc(Nc2ccc(C(=O)O)c(Cl)c2)c2ncn(C(C)C)c2n1 | inactive | –
C[C@@H](O)[C@H]1C(=O)N2C(C(=O)O)=C(S[C@@H]3CN[C@H](C(=O)N(C)C)C3)[C@H](C)[C@H]12 | inactive | –
O=C(OCC#CCSc1nnc(-c2cccc3ccccc23)o1)c1cc2ccccc2s1 | – | -4.95% (inactive)
O=c1ccn([C@@H]2O[C@H](CO)[C@H](O)[C@H]2O)c(=O)[nH]1 | – | -3.64% (inactive)
O=C(O)c1cc(O)c2c(c1)C(=O)c1cccc(O)c1C2=O | 24.8 µM (active) | –

SMILES | Potency | activity change, negative = inhibition
O=C(O)C=Cc1ccc(O)c(O)c1 | – | 16% (inactive)
N#C[C@H]1C[C@H]2C[C@@H]2N1C(=O)[C@@H](N)C12CC3CC(CC(O)(C3)C1)C2 | – | -3.49% (inactive)
C[C@H]1[C@H](NC(=O)C(=NOC(C)(C)C(=O)O)c2csc(N)n2)C(=O)N1S(=O)(=O)O | – | -2.1% (inactive)
CO[C@H]1C[C@@H]2CC[C@@H](C)[C@@](O)(O2)C(=O)C(=O)N2CCCC[C@@H]2C(=O)O[C@H]([C@H](C)C[C@@H]2CC[C@H](OC(=O)C(C)(CO)CO)[C@H](OC)C2)CC(=O)[C@H](C)C=C(C)[C@@H](O)[C@@H](OC)C(=O)[C@H](C)C[C@H](C)C=CC=CC=C1C | – | 6.27% (inactive)
COc1ccc2cccc(CCNC(C)=O)c2c1 | – | 5.42% (inactive)
CC(C)(C)c1cc(C(=O)O)c(NC(=O)Nc2ccc3[nH]ncc3c2)s1 | – | -16.9% (inactive)
C[N+]1(C)[C@@H]2CC(OC(=O)[C@H](CO)c3ccccc3)C[C@H]1[C@H]1O[C@@H]12 (stereo partly drawn) | – | 10.2% (inactive)
CC#CCn1c(N2CCC[C@@H](N)C2)nc2c1c(=O)n(Cc1nc(C)c3ccccc3n1)c(=O)n2C | – | -1.48% (inactive)
COc1ccc2c3c1OC1C[C@@H](O)C=C[C@@]31CCN(C)C2 (stereo partly drawn) | – | -5.16% (inactive)
O=C(CCN1CCN(C(=O)OCc2cc(Cl)cc(Cl)c2)CC1)c1ccc2[nH]c(=O)oc2c1 | – | 11.3% (inactive)
O=C(NC1CCOCC1)c1ccc(-c2cc(-c3cn[nH]c3-c3ccccn3)ccn2)cc1 | – | 18.5% (inactive)
O=C1NC(=O)C(=Cc2ccc(-c3ccc(F)cc3)o2)S1 | – | -10.6% (inactive)
CCC(=O)NC[C@H](Cc1ccc(OCCc2nc(-c3ccccc3)oc2C)cc1)NC(C)=CC(=O)c1ccc(C(F)(F)F)cc1 | – | -1.64% (inactive)
NC(CO)(CO)CCc1ccc(Sc2cccc(OCc3ccccc3)c2)cc1Cl | – | 4.67% (inactive)
Clc1ccc(-c2nc3sccn3c2C=NOCc2ccc(Cl)c(Cl)c2)cc1 | – | -7.93% (inactive)
O=c1cc(-c2cccc3c2Sc2ccccc2S3)oc(N2CCOCC2)c1 | – | -18.9% (inactive)
CC=CC(=O)N(CC)c1ccccc1C | – | 14.5% (inactive)
CC[C@H]1OC(=O)[C@H](C)[C@@H](O[C@H]2C[C@@](C)(OC)[C@@H](O)[C@H](C)O2)[C@H](C)[C@@H](O[C@@H]2O[C@H](C)C[C@H](N(C)C)[C@@H]2O)[C@](C)(O)C[C@@H](C)CN(C)[C@H](C)[C@@H](O)[C@]1(C)O | – | 0.969% (inactive)
Nc1ncnc2ccccc12 | – | 11.1% (inactive)

system: Zika virus NS2B-NS3 protease (unlinked complex); experiment: Primary screen GU Rhodamine qHTS for Zika virus inhibitors: Unlinked NS2B-NS3 protease assay (AID 1347159); conditions: Recombinant ZIKV NS2B-NS3 protease, Rhodamine110 substrate fluorescence; series mostly up to 107 µM; activity change, negative = inhibition: at the top concentration; also: nearly all actives have a fitted effect of over 60% in size; as to activity change, negative = inhibition: % is scaled to controls: 0 for no effect and ±100 for the full control effect
Outline: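 In dose–response format, inhibition of unlinked protease (25 nM) was measured with 1.5 microM bis-peptide Rhodamine110 substrate. Aprotinin served as the intraplate control.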

SMILES | activity change, negative = inhibition | Potency
O=C(O)c1cc(-c2ccccc2)nc2ccccc12 | 31.2% (inactive) | –
CC(C)[C@H](CO)Nc1nc(Nc2ccc(C(=O)O)c(Cl)c2)c2ncn(C(C)C)c2n1 | 0% [at 57.1 µM] (inactive) | –
CC(C)(C)c1cc(C(=O)O)c(NC(=O)Nc2ccc3[nH]ncc3c2)s1 | – | 17.8 µM (active)
O=C(CCN1CCN(C(=O)OCc2cc(Cl)cc(Cl)c2)CC1)c1ccc2[nH]c(=O)oc2c1 | – | 44.7 µM (active)
O=C(NC1CCOCC1)c1ccc(-c2cc(-c3cn[nH]c3-c3ccccn3)ccn2)cc1 | -3.83% (inactive) | –
